Compound activity (PubChem BioAssay)
DAX1 inh-1: DAX1 (NR0B1) inhibitors, primary screen, cell-based, HEK293, Gal4-DAX1, luciferase luminescence; Nuclear receptor subfamily 0 group B member 1 (Homo sapiens), P51843; HEK293 Gal4-DAX1 luciferase reporter; inhibition, % at 6.75 µM; hit rate 0.99% among 340,000;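 active means inhibition above the mean over all tested compounds plus 3 SD, cut at about 4.2% in these data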;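 further: 0% = DAX1-transfected cells with DMSO and 100% = empty-vector control cells with DMSO; inhibition shows as a rise in luminescence from relieved DAX1 repression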
Target sequence (P51843 207-470 limits assumed): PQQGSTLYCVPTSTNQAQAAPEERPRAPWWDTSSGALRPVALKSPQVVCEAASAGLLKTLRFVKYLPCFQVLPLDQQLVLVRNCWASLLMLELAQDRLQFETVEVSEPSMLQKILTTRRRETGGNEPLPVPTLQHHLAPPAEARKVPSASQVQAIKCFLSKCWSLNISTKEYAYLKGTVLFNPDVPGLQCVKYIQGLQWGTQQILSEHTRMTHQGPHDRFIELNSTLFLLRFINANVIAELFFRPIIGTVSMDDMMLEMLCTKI
DAX1 inh-2: DAX1 (NR0B1) inhibitors on StAR promoter, primary screen, cell-based, luminescence, SF-1 (NR5A1), full-length DAX-1. inhibition, % at 6.8 µM. hit rate 1.1% among 370,000. HEK293T StAR-luciferase reporter, SF-1/DAX-1 repression relief. AID 652010, 2013;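 active means inhibition above the mean over all tested compounds plus 3 SD, cut at about 3.6% in these data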;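 further: 0% = DAX-1 cells with DMSO and 100% = cells lacking DAX-1 with DMSO; higher inhibition means more luminescence from relief of DAX-1 repression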
hcDAF-12 act: H. contortus DAF-12 nuclear receptor activators, primary screen, cell-based, luminescence, HEK293, lit1-tk-luc reporter; HEK293 hcDAF-12 lit1-tk-luc reporter; 0% DMSO, 100% Δ7-dafachronic acid; activation, % at 6.8 µM; hit rate 1.4% among 370,000;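 active means activation above the mean of all tested compounds plus 3 SD, cut at about 5.5% in these data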;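 further: 100% = response to 3 µM Δ7-dafachronic acid high control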
ssDAF12 agonist: S. stercoralis DAF-12 nuclear receptor activators, primary screen, cell-based, luminescence, HEK293, GRIP1 co-expression, lit1-tk-luc; HEK293 ssDAF-12/GRIP1 lit1-tk-luc reporter; % of 3 µM dafachronic acid response; activation, % at 6.8 µM; hit rate 1% among 370,000; Nuclear hormone receptor DAF-12 (Strongyloides stercoralis);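 active means activation above the mean over all tested compounds plus 3 SD, cut at about 0.9% in these data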;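 further: 0% = DMSO-only wells and 100% = 3 µM delta7-dafachronic acid wells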
hgDAF-12 ag: H. glycines DAF-12 receptor agonists, primary screen, cell-based, luminescence, HEK293, GAL4 fusion, UAS-luciferase | HEK293 GAL4-hgDAF12 UAS-luciferase reporter, agonist luminescence; normalized to butyrate control | activation, % at 6.8 µM | hit rate 1.8% among 370,000 | AID 687014, 2013;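 active means activation above a cutoff set at the mean of all screened compounds plus 3 SD, cut at about 10% in these data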;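 further: 0% = DMSO wells and 100% = sodium butyrate wells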
SMARCA2 activ: SMARCA2 (BRM) function activators, primary screen, cell-based, luminescence, high throughput; MG213 cells, MMTV-luciferase reporter, dexamethasone, overnight; activation, % at 9.1 µM; hit rate 1% among 370,000; AID 652017, 2013; in the data active means activation above about 7.8%;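 further: 0% = vehicle wells and 100% = reference activator wells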
* = called active by the depositor. Rows were chosen to be rich in hits. Some 4.8% of all compounds tested hit in one or more screens of this group.

`CCn1cnc2cc(NC(=O)c3cccs3)ccc21` gave DAX1 inh-1 1, DAX1 inh-2 3.9*, hcDAF-12 act 3, ssDAF12 agonist -1, hgDAF-12 ag 7 and SMARCA2 activ -3.
Screening O=C(Nc1ccc2ccccc2c1)c1ccc2[nH]c(=O)c(=O)[nH]c2c1 returned DAX1 inh-1 1, DAX1 inh-2 1, hcDAF-12 act 6.1*, ssDAF12 agonist 0, hgDAF-12 ag 2 and SMARCA2 activ 3.
Cc1ccc(-c2noc(CN3CCOCC3)n2)cc1 was read as DAX1 inh-1 2, DAX1 inh-2 1, hcDAF-12 act 2, ssDAF12 agonist -1, hgDAF-12 ag 8 and SMARCA2 activ 5.
CC(C)CNC(=O)C(=O)NCCCN1CCOCC1 was read as DAX1 inh-1 0, DAX1 inh-2 -1, hcDAF-12 act 1, ssDAF12 agonist -2, hgDAF-12 ag -3 and SMARCA2 activ 0.
`O=C(Nc1cnc2ccccn2c1=O)c1ccc(Cl)cc1` gave DAX1 inh-1 3, DAX1 inh-2 1, hcDAF-12 act 1, ssDAF12 agonist -1, hgDAF-12 ag 13* and SMARCA2 activ 7.
For COc1ccc2c3n([n+]([O-])c2c1)CCN=C3c1cc(Cl)c(N)c(Cl)c1 the results were DAX1 inh-1 -1, DAX1 inh-2 -1, hcDAF-12 act 1, ssDAF12 agonist -1, hgDAF-12 ag 1 and SMARCA2 activ 1.
`O=C(Nc1cccc([N+](=O)[O-])c1)Nc1ccc2c(c1)CCC2` gave DAX1 inh-1 2, DAX1 inh-2 2, hcDAF-12 act -2, ssDAF12 agonist -1, hgDAF-12 ag 3 and SMARCA2 activ 2.
`CN(C)c1ccc(-c2nc3cc(N)ccc3o2)cc1` gave DAX1 inh-1 -5, DAX1 inh-2 1, hcDAF-12 act 5.8*, ssDAF12 agonist 1, hgDAF-12 ag 11* and SMARCA2 activ 1.
For COc1cc(NC(=O)C(C)C)ccc1NC(=O)c1cc2ccccc2o1 the results were DAX1 inh-1 6.1*, DAX1 inh-2 1, hcDAF-12 act 0, ssDAF12 agonist -2, hgDAF-12 ag 6 and SMARCA2 activ 3.
O=C(C1CCCO1)N1CCN(C2=Nc3ccccc3Sc3ccccc32)CC1 (stereo unspecified) was read as DAX1 inh-2 0, hcDAF-12 act 0, ssDAF12 agonist -1, hgDAF-12 ag -1 and SMARCA2 activ -1.
`CC(C)C[C@H](NC(C)(C)C(=O)NC1CCCCC1)C(=O)NCCc1c[nH]c2ccccc12` gave hcDAF-12 act 0, ssDAF12 agonist -1 and hgDAF-12 ag 6.
Screening COc1ccc(-c2csc(NC(=O)CN3C(=O)C4CCCCC4C3=O)n2)c(OC)c1 (stereo unspecified) returned DAX1 inh-1 1, DAX1 inh-2 -1, hcDAF-12 act -3, ssDAF12 agonist -2, hgDAF-12 ag -1 and SMARCA2 activ -3.
`COc1cccc(-c2csc(NC(C)=O)n2)c1` gave DAX1 inh-1 1, DAX1 inh-2 1, hcDAF-12 act 0, ssDAF12 agonist -1, hgDAF-12 ag 11* and SMARCA2 activ 7.
O=C(c1ccccc1C(F)(F)F)N1CCC(Oc2cccnc2)CC1 was read as DAX1 inh-2 1, hcDAF-12 act 2, ssDAF12 agonist -2, hgDAF-12 ag -4 and SMARCA2 activ 1.
For O=C(CSc1nc(-c2ccccc2)ns1)N1CCOCC1 the results were DAX1 inh-1 1, DAX1 inh-2 2, hcDAF-12 act 0, ssDAF12 agonist 0, hgDAF-12 ag 4 and SMARCA2 activ 2.
CCOC(=O)C1=C(C(=O)OCC)C2N(Cc3ccc(Br)cc3)c3ccccc3[C@@]23C[C@@H](C(=O)OC)N(S(=O)(=O)c2ccc(F)cc2)C3=N1 (stereo partly specified) was read as DAX1 inh-2 0, hcDAF-12 act 1, ssDAF12 agonist -2, hgDAF-12 ag 2 and SMARCA2 activ -1.
CN(C)CCCNc1nc(-c2ccc(Cl)cc2)nc2ccccc12 was read as DAX1 inh-1 1, DAX1 inh-2 -1, hcDAF-12 act 3, ssDAF12 agonist 0, hgDAF-12 ag 2 and SMARCA2 activ 1.
Cc1ccc(SCC(=O)c2ccc[nH]2)cc1 was read as DAX1 inh-1 1, DAX1 inh-2 0, hcDAF-12 act 0, ssDAF12 agonist -1, hgDAF-12 ag 11* and SMARCA2 activ 5.
For S=C(c1ccc(-c2cccc(Cl)c2)o1)N1CCOCC1 the results were DAX1 inh-1 3, DAX1 inh-2 4, hcDAF-12 act 6, ssDAF12 agonist 0, hgDAF-12 ag 13* and SMARCA2 activ 7.
CCc1nc2c(oc3ccccc32)c(=O)[nH]1 was read as DAX1 inh-1 0, DAX1 inh-2 1, hcDAF-12 act 1, ssDAF12 agonist -1, hgDAF-12 ag 3 and SMARCA2 activ 2.
O=C(CNC(=O)c1cccs1)OCC(=O)c1ccc(Cl)cc1 was read as DAX1 inh-1 -1, DAX1 inh-2 0, hcDAF-12 act -1, ssDAF12 agonist 12*, hgDAF-12 ag -1 and SMARCA2 activ 0.
Screening C/C(=N\NC(=O)c1nnn(-c2nonc2N)c1-c1ccccc1)c1cccnc1 returned DAX1 inh-1 1, DAX1 inh-2 0, hcDAF-12 act 1, ssDAF12 agonist -1, hgDAF-12 ag 3 and SMARCA2 activ -2.
CC(C)CC(NC(=O)c1ccccc1)C(=O)OCC(=O)Nc1ccc(S(N)(=O)=O)cc1 (stereo unspecified) was read as DAX1 inh-1 4.5*, DAX1 inh-2 0, hcDAF-12 act -1, ssDAF12 agonist -2, hgDAF-12 ag 2 and SMARCA2 activ -1.
Screening COc1cccc(OC)c1C(=O)Nc1ccc2c(c1)Cc1ccccc1-2 returned DAX1 inh-1 3, DAX1 inh-2 1, hcDAF-12 act 6.4*, ssDAF12 agonist 0, hgDAF-12 ag 2 and SMARCA2 activ -4.
Screening CCOc1ccc(-n2c(SCC(=O)Nc3ccc(S(=O)(=O)Nc4cc(C)nc(C)n4)cc3)nnc2-c2ccc(C)cc2)cc1 returned DAX1 inh-2 -1, hcDAF-12 act -2, ssDAF12 agonist -1, hgDAF-12 ag -2 and SMARCA2 activ -2.
Screening Cc1nn2cc(-c3ncc(C(F)(F)F)cc3Cl)cnc2c1Br returned DAX1 inh-2 2, hcDAF-12 act 3, ssDAF12 agonist 0, hgDAF-12 ag 13* and SMARCA2 activ 4.
For Cc1cc(/C=C2\SC(=S)NC2=O)c(C)n1-c1cccc(O)c1 the results were DAX1 inh-1 5.3*, DAX1 inh-2 4, hcDAF-12 act 5, ssDAF12 agonist 0, hgDAF-12 ag 7 and SMARCA2 activ 3.
